In PubChem BioAssay AID1918 (Vanderbilt High Throughput Screening Facility, 2009):
In all, about 130,000 compounds went through this assay and about 2,500 (1.9%) were called active. Many of the other results were omitted from the sample, so actives are more common in it than they were. Values without a mark were called inactive.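 How the source made its calls: active means signal ratio slope over the read window, or its plate-corrected B-score, at least 3 SD from the plate mean, either direction; inactive means the rest.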

These molecules were tested against ATP-sensitive inward rectifier potassium channel 1 (Homo sapiens) (UniProt P48048) (assay: Kir1.1 channel activity modulation, library screen – cell-based, thallium flux, MLSMR library, primary screen (AID 1918;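 further: B-score of the F/F0 ratio slope over 7 to 12 s after thallium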)). Conditions: Tet-inducible ROMK, thallium flux fluorescence; at 10 µM; actives lie on both sides.
Sequence of ATP-sensitive inward rectifier potassium channel 1 (Homo sapiens) (P48048 whole entry, looked up): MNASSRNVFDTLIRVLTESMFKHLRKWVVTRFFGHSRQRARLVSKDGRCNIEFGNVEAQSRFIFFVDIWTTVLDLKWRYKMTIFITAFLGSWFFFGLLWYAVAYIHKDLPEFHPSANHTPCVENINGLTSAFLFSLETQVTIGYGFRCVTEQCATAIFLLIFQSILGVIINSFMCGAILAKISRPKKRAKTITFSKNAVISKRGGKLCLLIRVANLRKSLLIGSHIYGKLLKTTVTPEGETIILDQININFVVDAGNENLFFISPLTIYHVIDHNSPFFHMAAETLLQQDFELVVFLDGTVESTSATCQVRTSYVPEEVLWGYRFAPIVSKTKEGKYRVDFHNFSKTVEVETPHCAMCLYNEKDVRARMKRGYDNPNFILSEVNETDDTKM

Compared with `O=C1/C(=C\c2ccccc2Cl)SC(=S)N1CCC(=O)N1CCCc2ccccc21`, `O=C(Nc1nc2ccc([N+](=O)[O-])cc2s1)c1ccc(S(=O)(=O)N2CCCc3ccccc32)cc1` is lower in B-score: -0.502 for the first, -2.44 for the second.

Going from `O=C(CN1CCCCC1)Nc1ccccc1Cl` to `O=C(NCCCN1CCOCC1)c1ccccc1NS(=O)(=O)c1ccc(F)cc1`, the B-score falls from 1.02 to 0.243.

Going from `CSc1ccc(CNCCN2CCOCC2)cc1` to `CCCCc1nc(NCc2ccccc2)c(C#N)c2c1CCCC2`, the B-score rises from -0.131 to 0.19.

Compared with `CCN(CC(=O)NCc1cccs1)S(=O)(=O)c1ccc(NC(C)=O)cc1`, `CCN(CC)C(=O)CN(c1cccc([N+](=O)[O-])c1)S(=O)(=O)c1ccccc1` is higher in B-score: -0.12 for the first, 0.165 for the second.

First: O=C(Nc1cccc([N+](=O)[O-])c1)Nc1ccc(Cl)cn1
Second: C/C(=N/NC(=O)CSc1ccccn1)c1ccc([N+](=O)[O-])cc1
The B-score of the first is higher: 0.868 for the first, -0.494 for the second.

Going from `COc1cccc(CC2(CO)CCCN(CC3=Cc4cc(OC)ccc4OC3)C2)c1` (configuration not stated) to `COc1cccc(CN2CCNC(=O)C2CC(=O)N(C)CCc2ccccn2)c1` (configuration not stated), the B-score rises from -0.447 to 0.0523.

First: COc1cccc(-n2c(=S)sc3c(=O)n(-c4ccccc4OC)c(SCC4OCCO4)nc32)c1
Second: CCc1ccc(-n2c(=S)sc3c(=O)n(-c4ccccc4OC)c(=S)[nH]c32)cc1
The B-score of the first is higher: 0.408 for the first, 0.222 for the second.

Compared with `COc1ccc(NC(=O)c2ccccc2CC[N+](=O)[O-])cc1`, `C[C@H](NC(=O)c1ccccc1Cl)C(=O)OCCOc1cccc(Cl)c1` is lower in B-score: 0.216 for the first, 0.0242 for the second.

Compared with `COC(=O)COc1cccc2c(=O)n(CC(=O)NCCc3ccc(OC)c(OC)c3)ccc12`, `CCOC(=O)C(C)Oc1cccc2c(=O)n(CC(=O)NCCc3ccc(OC)c(OC)c3)ccc12` (configuration not stated) is lower in B-score: -0.562 for the first, -0.831 for the second.

Compared with `O=c1cnnc(Nc2ccccc2F)[nH]1`, `CCOC(=O)Cc1csc(NC(=O)Nc2ccccc2)n1` is lower in B-score: 0.476 for the first, 0.0709 for the second.

First: CCOC(=O)Cc1csc(NC(=O)CSc2nnc(-c3cccnc3)n2Cc2ccco2)n1
Second: CCOC(=O)Cc1csc(NC(=O)CSc2nc(C)cc(=O)[nH]2)n1
The B-score of the first is higher: 0.0388 for the first, -0.406 for the second.

Going from `CCOC(=O)Cc1csc(NC(NC(=O)OCC)(C(F)(F)F)C(F)(F)F)n1` to `CCC(C)NC(=O)Cn1nc(C(F)(F)F)c2c1CCC2` (configuration not stated), the B-score falls from 1.5 to -0.0332.

Going from `Cn1nc(C(F)(F)F)c2cc(C(=O)N3CCOCC3)sc21` to `COc1ccc(S(=O)(=O)NCC2CCCN(C(=O)c3occc3C)C2)cc1` (configuration not stated), the B-score falls from 1.3 to -0.286.

Going from `COc1ccccc1-n1ccnc1SCC(=O)NC(C)(C)C` to `COc1cccc2c(N/N=C/c3ccco3)cc(C)nc12`, the B-score falls from -0.243 to -0.776.

Going from `Cc1nc(NCCN)c(C#N)c2c1COC(C)(C)C2` to `Cc1cc(=O)oc2c1c(C)nn2-c1ccc(Cl)cc1`, the B-score rises from 0.0226 to 0.108.

Going from `COc1cc2nc(CN(C)Cc3ccc(F)cc3)[nH]c(=O)c2cc1OC` to `COc1ccc(-c2nc(CN3CCN(c4ncccn4)CC3)c(C)o2)cc1C`, the B-score falls from 0.927 to -0.768.

First: Cc1cc(NC(=O)OC(C)C)ccc1-c1ccc(NC(=O)OC(C)C)cc1C
Second: C/C=C/C=C/C(=O)OCC(=O)Nc1ccc(Cl)cc1
The B-score of the first is higher: 0.938 for the first, -0.0163 for the second.

Going from `O=C(NNC(=O)C1C2CCC(C2)C1C(=O)O)c1ccc(Cl)cc1` (configuration not stated) to `COc1ccc(Cl)cc1C(=O)NNC(=S)NC(=O)/C=C/c1ccco1`, the B-score rises from -0.0201 to 1.26.

First: Cc1cc(-c2csc(N)n2)c(C)n1Cc1ccccc1
Second: O=C(O)CCC(=O)Nc1nc2ccc([N+](=O)[O-])cc2s1
The B-score of the first is lower: -1.12 for the first, 0.0361 for the second.

With `O=C(CN1CCCCCC1)NCCN1C(=O)S/C(=C\c2ccccc2Cl)C1=O` the B-score was -2.58 (active).
For `O=C(CCl)N(Cc1cccc([N+](=O)[O-])c1)c1cccc(Cl)c1`, the B-score was -3.06 (active).
In the case of `COc1ccccc1-n1c(=S)[nH]c2c(sc(=S)n2-c2ccc(C)cc2C)c1=O`, the B-score was 2.35 (active).
For `COC(=O)COc1cccc2c(=O)n(CC(=O)NCc3ccccc3)ccc12`, the B-score was 2.99 (active).
In the case of `CCOC(=O)Cc1csc(SCC(=O)NC(C)C23CC4CC(CC(C4)C2)C3)n1` (configuration not stated), the B-score was -3.3 (active).
With `CCOC(=O)Cc1csc(NC(=O)CSc2ccc(Br)cc2)n1` the B-score was -2.72 (active).
In the case of `CCCCc1nc(NCCN)c(C#N)c2c1CSC(C)(C)C2`, the B-score was -3.92 (active).
`COc1cc2c(cc1OC)C(/C=C/c1ccco1)=NCC2` was tested, and the B-score was -7.44 (active).
For `O=C(NC(Nc1nc2ccc([N+](=O)[O-])cc2s1)(C(F)(F)F)C(F)(F)F)c1ccccc1`, the B-score was -4.53 (active).
